In PubChem BioAssay:
Active and inactive are the calls of the source.

Assays:
[1] = system: Human papillomavirus type 1a protein E7 (residues 44-93); experiment: small molecules binding HPV E7 44-93 – biochemical, small-molecule microarray, residues 44-93, 635 nm fluorescence, primary screen (AID 1108); settings: fluorescence 635 nm, higher = more signal;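 also: E7 fragment applied at 1 µg/mL in TBST for 1 h at 4 C; score combines spot fluorescence with its signal to noise ratio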
[2] = hepatitis C replication reporter changes, two-sided – Huh7 cells, luciferase reporter, HCV replication inhibitor project, primary screen (AID 1109); settings: Huh7 HCV replicon luciferase reporter, 48 h; higher = more signal;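 also: huh7 hepatoma cells harbouring a luciferase neomycin HCV replicon reporter; luciferase luminescence as measure of HCV replicon replication; test concentration not given here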
[3] = biological target: Left-right determination factor 2 (Homo sapiens) (UniProt O00292); experiment: small molecules binding LEFTY2 protein – biochemical, small-molecule microarray, 635 nm fluorescence scan, primary screen (AID 1110); settings: higher = more signal
Left-right determination factor 2 (Homo sapiens), sequence (O00292 whole entry, looked up): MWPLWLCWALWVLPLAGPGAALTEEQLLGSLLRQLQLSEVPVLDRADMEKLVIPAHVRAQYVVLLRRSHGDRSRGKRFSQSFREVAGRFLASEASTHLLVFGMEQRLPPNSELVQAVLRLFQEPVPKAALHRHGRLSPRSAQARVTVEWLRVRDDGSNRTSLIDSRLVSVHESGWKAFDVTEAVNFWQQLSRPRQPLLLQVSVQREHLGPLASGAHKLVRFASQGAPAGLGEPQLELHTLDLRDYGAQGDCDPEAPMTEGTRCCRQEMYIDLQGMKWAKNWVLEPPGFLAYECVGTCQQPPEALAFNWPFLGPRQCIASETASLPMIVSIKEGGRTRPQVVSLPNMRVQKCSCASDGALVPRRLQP

[4] = biological target: Calmodulin-1 (Homo sapiens) (UniProt P0DP23); experiment: small molecules binding calmodulin-1 with EGTA – biochemical, small-molecule microarray, Cy5-labelled CALM1, profiling panel (AID 1111); settings: Cy5-CALM1 binding fluorescence, higher = more signal;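 also: labelled calmodulin applied in Tris saline Tween buffer holding calcium plus EGTA and DTT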
[5] = biological target: Calmodulin-1 (Homo sapiens) (UniProt P0DP23); experiment: small molecules binding Ca-loaded calmodulin-1 – biochemical, small-molecule microarray, Cy5-labelled CALM1, plus calcium, artefact control for SMM control-protein annotation, profiling panel (AID 1112); settings: Cy5-CALM1 binding fluorescence, higher = more signal;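 also: score merges spot fluorescence with signal to noise from triplicate slides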
[6] = probe aWnt5a binding to arrayed compounds – biochemical, biotinylated probe, 635/667 nm fluorescence, primary screen (AID 1113); settings: small-molecule microarray, higher = more signal;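 also: score merges 667 nm fluorescence intensity with signal-to-noise per printed feature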
[7] = probe aShh binding to arrayed compounds – biochemical, biotinylated probe, 635/667 nm fluorescence, primary screen (AID 1114); settings: small-molecule microarray, higher = more signal;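 also: probe is biotin-labelled aShh protein from a stem cell growth factor screen; measures binding of labelled protein to compounds printed on the slide; score merges feature fluorescence at 667 nm with signal-to-noise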
[8] = probe aNog binding to arrayed compounds – biochemical, biotinylated probe, 635/667 nm fluorescence, primary screen (AID 1115); settings: small-molecule microarray, higher = more signal;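 also: probe is biotinylated aNog protein used at 0.15 µg/mL for 1 h at 4 C; z-score combines 667 nm fluorescence of each spot with its signal to noise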
[9] = biological target: Torsin-1A-interacting protein 1 (Homo sapiens) (UniProt Q5JTV8); experiment: compound microarray binding of lysate hLAP1 – cell lysate, small-molecule microarray, COS7 lysate, 635/667 nm fluorescence, primary screen (AID 1116); settings: 635 nm fluorescence, higher = more signal
Torsin-1A-interacting protein 1 (Homo sapiens), sequence (Q5JTV8 whole entry, looked up): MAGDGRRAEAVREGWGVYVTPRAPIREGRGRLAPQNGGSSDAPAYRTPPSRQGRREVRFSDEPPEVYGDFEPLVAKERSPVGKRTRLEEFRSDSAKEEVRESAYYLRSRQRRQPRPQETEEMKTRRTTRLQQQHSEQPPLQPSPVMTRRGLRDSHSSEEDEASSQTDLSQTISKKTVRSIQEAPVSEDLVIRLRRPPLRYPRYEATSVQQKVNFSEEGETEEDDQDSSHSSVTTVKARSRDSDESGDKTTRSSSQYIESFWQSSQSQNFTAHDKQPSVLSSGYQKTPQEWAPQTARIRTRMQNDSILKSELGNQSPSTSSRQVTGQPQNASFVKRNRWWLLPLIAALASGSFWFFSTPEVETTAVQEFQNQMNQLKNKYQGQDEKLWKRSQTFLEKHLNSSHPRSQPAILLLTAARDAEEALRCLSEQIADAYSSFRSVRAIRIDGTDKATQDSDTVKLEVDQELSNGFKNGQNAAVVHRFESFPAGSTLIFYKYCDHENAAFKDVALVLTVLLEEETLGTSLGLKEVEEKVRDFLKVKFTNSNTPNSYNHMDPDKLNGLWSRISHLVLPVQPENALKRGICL

[10] = biological target: Alpha-bungarotoxin (Bungarus multicinctus) (UniProt P60615); experiment: compounds binding labelled alpha-BTX control protein – biochemical, small-molecule microarray, Alexa647 label, 635/667 nm fluorescence, artefact control for SMM control protein annotation, profiling panel (AID 1117); settings: alpha-BTX-A647 binding fluorescence, higher = more signal
Alpha-bungarotoxin (Bungarus multicinctus), sequence (P60615 whole entry, looked up): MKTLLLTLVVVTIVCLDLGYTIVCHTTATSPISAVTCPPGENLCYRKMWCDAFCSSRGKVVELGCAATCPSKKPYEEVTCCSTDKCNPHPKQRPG

Albumin (Bos taurus) = Albumin (Bos taurus) (UniProt P02769); experiment: compounds binding labelled BSA control protein – biochemical, small-molecule microarray, Alexa647 label, 635/667 nm fluorescence, artefact control for SMM control protein annotation, profiling panel (AID 1118); settings: BSA-A647 binding, fluorescence 635 nm, higher = more signal;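 also: score merges 667 nm emission intensity and signal-to-noise per printed compound spot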
Albumin (Bos taurus), sequence (P02769 whole entry, looked up): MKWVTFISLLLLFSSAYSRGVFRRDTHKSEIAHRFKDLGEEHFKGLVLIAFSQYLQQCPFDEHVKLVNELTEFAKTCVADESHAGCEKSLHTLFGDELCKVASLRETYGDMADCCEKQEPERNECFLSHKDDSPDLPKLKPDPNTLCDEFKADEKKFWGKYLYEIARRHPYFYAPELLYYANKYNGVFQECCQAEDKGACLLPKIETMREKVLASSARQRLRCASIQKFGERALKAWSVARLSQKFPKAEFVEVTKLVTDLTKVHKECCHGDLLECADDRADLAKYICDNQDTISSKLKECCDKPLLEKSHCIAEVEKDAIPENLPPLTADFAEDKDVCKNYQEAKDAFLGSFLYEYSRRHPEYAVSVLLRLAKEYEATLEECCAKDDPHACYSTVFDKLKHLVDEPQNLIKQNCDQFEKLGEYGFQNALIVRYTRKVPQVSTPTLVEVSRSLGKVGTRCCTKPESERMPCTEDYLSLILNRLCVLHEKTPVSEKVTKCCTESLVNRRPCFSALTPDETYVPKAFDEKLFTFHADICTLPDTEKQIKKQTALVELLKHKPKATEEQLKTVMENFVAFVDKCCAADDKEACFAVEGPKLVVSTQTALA

[11] = probe aXIP binding to arrayed compounds – biochemical, NeuroSMM set, 635/667 nm fluorescence, primary screen (AID 1119); settings: small-molecule microarray, higher = more signal, called active from +8 up or from −8 down;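 also: probe is the protein aXip251-270 applied at 1 µg/mL to compound-printed slides; binding of probe to printed compounds measured as 667 nm fluorescence plus signal to noise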
[12] = probe aNOTCH3 binding on compound microarray – biochemical, small-molecule microarray, 635/667 nm fluorescence, primary screen (AID 1120); settings: higher = more signal;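 also: probe is a biotin-tagged antibody raised against NOTCH3 rather than NOTCH3 protein; score merges spot fluorescence near 667 nm with spot signal to noise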
[13] = probe aNOTCH2 binding on compound microarray – biochemical, small-molecule microarray, 635/667 nm fluorescence, primary screen (AID 1121); settings: higher = more signal;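 also: score merges feature fluorescence read at 667 nm with its signal to noise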
[14] = biological target: Carbonic anhydrase 2 (Homo sapiens) (UniProt P00918); experiment: compounds binding carbonic anhydrase 2 – biochemical, small-molecule microarray, Alexa647-labelled CAII, profiling panel (AID 1122); settings: CAII-A647 binding fluorescence, higher = more signal
[15] = COS7 lysate on small-molecule microarray, probe aHis, 635 nm (AID 1123); settings: COS7 cell lysate, fluorescence, higher = more signal;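 also: z-score combines 667nm fluorescence intensity with signal-to-noise per printed compound spot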
[16] = probe aLAP1 signal on lysate-treated microarray – cell lysate, small-molecule microarray, COS7 lysate, primary screen (AID 1124); settings: probe aLAP1, fluorescence, higher = more signal;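 also: lysate comes from COS7 cells expressing LAP1 and is applied at 0.3 µg/mL; score merges spot fluorescence near 667 nm with signal-to-noise over triplicate slides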
Sam68 (KHDRBS1) = experiment: compounds binding KHDRBS1 protein – biochemical, small-molecule microarray, 635 nm fluorescence, primary screen (AID 1125); settings: higher = more signal;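 also: score merges 667 nm channel intensity with signal to noise over triplicate slides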
[17] = system: Chordin-like protein 2 (CHRDL2); experiment: compounds binding chordin-like 2 – biochemical, small-molecule microarray, 635 nm fluorescence, primary screen (AID 1126); settings: fluorescence 635 nm, higher = more signal;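 also: printed compound slides probed with Chrdl2 protein at 4 µg/mL for 1 h at 4 C; score merges 667 nm emission intensity with signal to noise over three replicate slides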
[18] = biological target: Concanavalin-A (Canavalia ensiformis) (UniProt P02866); experiment: compounds binding concanavalin A lectin – biochemical, small-molecule microarray, Alexa647 label, 635 nm, artefact control for SMM control protein annotation, primary screen (AID 1127); settings: ConA-A647 binding fluorescence, higher = more signal;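 also: z combines 667 nm emission intensity with signal-to-noise across three replicate slides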
Concanavalin-A (Canavalia ensiformis), sequence (P02866 whole entry, looked up): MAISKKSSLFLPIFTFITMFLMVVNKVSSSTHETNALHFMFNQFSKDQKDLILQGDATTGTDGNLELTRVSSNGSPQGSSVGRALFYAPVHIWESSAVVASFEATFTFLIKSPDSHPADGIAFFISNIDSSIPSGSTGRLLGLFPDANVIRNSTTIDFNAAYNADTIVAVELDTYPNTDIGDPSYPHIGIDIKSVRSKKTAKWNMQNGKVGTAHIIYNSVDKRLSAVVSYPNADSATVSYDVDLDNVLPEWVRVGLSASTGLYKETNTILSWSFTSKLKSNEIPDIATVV

Compound	composite z-score [1]	z-score [2]	composite z-score [3]	composite z-score [4]	composite z-score [5]	composite z-score [6]	composite z-score [7]	composite z-score [8]	composite z-score [9]	composite z-score [10]	composite z-score (Albumin (Bos taurus))	composite Z-score [11]	composite z-score [12]	composite z-score [13]	composite z-score [14]	composite z-score [15]	composite z-score [16]	composite z-score (Sam68 (KHDRBS1))	composite z-score [17]	composite z-score [18]
CN1C(=O)C2C=CC(C(O)c3cccn3C)N(Nc3ccc([N+](=O)[O-])cc3[N+](=O)[O-])C2C1=O (stereo not given)	0.0443	-0.0091	-0.135	1.08	0.212	0.0357	0.496	0.31	-0.0083	0.401	0.38	-0.398 (inactive)	0.0681	0.476	0.848	0.856	0.376	-0.0879	-0.248	-0.0516
COCCOC(=O)N1C(=O)[C@@]2(c3ccccc31)[C@H](c1ccc(O)cc1)N1[C@H](c3ccccc3)[C@H](c3ccccc3)OC(=O)[C@H]1[C@@H]2C(=O)N1CCN(c2ncccn2)CC1	1.29	-1.51	0.332	0.667	0.618	-0.0084	0.0469	0.927	0.675	0.692	0.397	0.0692 (inactive)	-0.0014	0.0456	0.202	1.83	1.03	1.2	0.375	0.928
O=C1O[C@H](c2ccccc2)[C@H](c2ccccc2)N2[C@H]1[C@@H](C(=O)O)[C@]1(C(=O)Nc3ccc(C#CCCO)cc31)[C@H]2c1ccccc1OCCO	1.24	-0.488	-0.587	0.4	0.0772	-0.139	0.0141	-0.539	0.182	0.649	0.713	-0.308 (inactive)	-0.19	-0.124	0.729	0.676	0.681	0.794	-0.579	0.991
COC(=O)[C@@]1(Cc2ccc(F)cc2)[C@H]2c3cc(C(=O)N(C)C)n(Cc4ccc(OC(F)(F)F)cc4)c3C[C@H]2CN1C(=O)c1ccccc1	0.841	0.167	0.242	0.11	-0.191	-0.0758	0.442	0.0924	-0.147	0.414	0.239	-0.249 (inactive)	0.11	-0.078	0.0217	0.398	0.0642	-0.0367	-0.0356	0.296
CC(=O)NCCCC[C@@H]1NC(=O)[C@@H]2C[C@H](C(=O)NCCCCCN)[C@H](c3cccc(OCCO)c3)N2C1=O	0.794	-0.0844	0.736	1.09	0.634	0.0546	0.663	0.489	1.03	1.16	0.379	0.36 (inactive)	0.324	0.0181	0.697	0.812	0.0312	0.803	0.56	1.11
O=C(O)[C@@H]1C[C@@H]2C(=O)N3CCC[C@H]3C(=O)N2[C@@H]1c1ccc(O)cc1	1.05	3.97	0.48	0.271	0.204	-0.0701	-0.0289	-0.226	0.343	0.964	-0.0352	0.309 (inactive)	0.0927	-0.0126	0.579	0.538	0.619	0.721	0.931	0.878
CCCCCN1CC=CC23O[C@@H]4/C=C\CCC(C)OC(=O)C4[C@H]2C(=O)N(C(CO)C(C)C)[C@@H]3C1=O (stereo not given in full)	-0.333	-1.64	-0.214	-0.983	-0.876	-0.172	-0.469	-0.463	0.163	0.0325	0.157	0.141 (inactive)	-0.247	-0.182	0.824	0.337	0.57	0.132	-0.461	0.192
O=C1OCCC=C[C@H]2OC34C=CCN(c5ccc6ccccc6c5)C(=O)[C@H]3N(CCCO)C(=O)[C@@H]4C12 (stereo not given in full)	-2	-0.24	-1.31	-0.834	-0.885	-0.294	-0.153	0.181	-1.25	-1.27	-1.39	0.168 (inactive)	-0.278	-0.205	-0.303	-0.626	-0.678	-1.82	-2.29	-0.533
Cc1ccc(S[C@]2(C(=O)O)CC(=O)N(C3CCCCC3)[C@@H]2c2ccc(CO)cc2I)cc1	1.35	-0.298	-0.326	1.79	0.63	-0.113	0.351	1.06	1.4	0.763	0.905	0.258 (inactive)	0.175	-0.013	0.331	2.84	1.01	1.29	-0.565	1.02
CC(CO)N1C(=O)[C@]2(C)C3C(=O)OCCC/C=C\[C@H]3OC23C=CCN(c2ccc(Cl)cc2)C(=O)[C@@H]13 (stereo not given in full)	-0.886	0.636	-0.945	-0.275	0.079	-0.0573	-0.243	-0.318	-0.549	-0.358	0.739	-0.462 (inactive)	-0.186	-0.14	0.867	-0.354	0.644	-1.61	0.217	-0.474
COc1ccc(CCNC(=O)[C@@H]2c3ccccc3C(=O)N(C3CCCCC3)[C@H]2c2ccc(CO)cc2)cc1	1.48	-1.82	-0.306	0.112	-0.184	-0.0403	0.0098	-0.402	-0.17	0.371	-0.295	0.0861 (inactive)	-0.119	-0.0317	0.608	2.15	0.922	0.508	-0.524	0.802
C=CCOC(=O)[C@@H]1[C@H]2C(=O)O[C@H](c3ccccc3)[C@H](c3ccccc3)N2[C@H](c2ccc(OCCOC(=O)[C@@H]3C[C@@H]4C(=O)N[C@@H](CCCC[N+](C)(C)C)C(=O)N4[C@@H]3c3ccc(O)cc3)cc2)[C@@]12C(=O)Nc1ccc(I)cc12	1.41	-0.282	0.459	-0.14	-0.521	-0.112	0.614	0.559	1.36	0.923	0.118	-0.0092 (inactive)	0.0282	-0.084	0.473	1.92	0.417	1.29	0.841	0.756
